Where two headings read alike, the source gives them in different places.

Drawing on article PMC11062922 (Nature Chemical Biology, 2023), this text covers potency estimated from few doses for 22 compounds.

Common to all, as to parameters: species or system human, MV4-11 + K-562 + COLO205 + SK-N-BE2 + OVCAR-8
The test system of experiment [1] is DDR1. To be noted: read-out: apparent Kd, n = 1.
The subject of experiment [2] is FLT3. To be noted: read-out: apparent Kd, compound concentrations: 100 nM and 1000 nM (sheet 'Samples'), n = 1.
Experiment [3] has as its system TNK2. To be noted: read-out: apparent Kd; compound concentrations: 100 nM and 1000 nM (sheet 'Samples'), CATDS: 6.4241949787580299E-2; n = 1.
Experiment [4] deals with AKT2. The note with it: read-out: apparent Kd, n = 1.
Experiment [5] deals with LYN. To be noted: read-out: apparent Kd; compound concentrations: 100 nM and 1000 nM (sheet 'Samples'), CATDS: 3.75888213105793E-2; n = 1.
The test system of experiment [6] is GSK3A. The note with it: read-out: apparent Kd, compound concentrations: 100 nM and 1000 nM (sheet 'Samples'), n = 1.
Experiment [7] deals with GSK3B. The note with it: read-out: apparent Kd, compound concentrations: 100 nM and 1000 nM (sheet 'Samples'), n = 1.
For experiment [8], the system named is EGFR. The note with it: read-out: apparent Kd, n = 1.
Experiment [9] concerns FRK. The note with it: read-out: apparent Kd; compound concentrations: 100 nM and 1000 nM (sheet 'Samples'), CATDS: 5.2265489654336902E-2; n = 1.
In experiment [10] the test system is DYRK1A. The note with it: read-out: apparent Kd; compound concentrations:100 nM and 1000 nM (sheet 'Samples'); n = 1.
In experiment [11] the test system is MAPK14. To be noted: read-out: apparent Kd, n = 1.
Experiment [12] deals with ACAD11. To be noted: read-out: apparent Kd, n = 1.
The subject of experiment [13] is ACVR1B. The note with it: read-out: apparent Kd, compound concentrations: 100 nM and 1000 nM (sheet 'Samples'), n = 1.
[14] abbreviates: compound concentrations:100 nM and 1000 nM (sheet 'Samples').

Consider `CN1CCN(Cc2ccc(NC(=O)Nc3ccc(N(C)c4ccnc(Nc5ccc(CS(C)(=O)=O)cc5)n4)cc3)cc2)CC1.Cl` [GW827654A], for which the potency estimated from few doses in experiment [1] (compound concentrations: 100 nM and 1000 nM (sheet 'Samples'), CATDS: 9.0540797508364801E-2) was 0.147 µM; in experiment [2] (CATDS: 0.105116266606525) it was 0.112 µM; in experiment [3] it was 0.295 µM.

Turning to `Clc1ccc(-c2nn3ncccc3c2-c2ccnc(Nc3ccccc3)n2)cc1` [GW829055X], the potency estimated from few doses in experiment [4] (compound concentrations: 100 nM and 1000 nM (sheet 'Samples'), CATDS: 4.03721310315426E-2) was 1.15 µM; in [5], 1.35 µM.

For `Cn1cc(C2=C(c3ccccc3[N+](=O)[O-])C(=O)NC2=O)c2ccccc21` [RO0317753-000], the potency estimated from few doses in [6] (CATDS: 0.31381008714401198) was 0.0261 µM; in experiment [7] (CATDS: 0.304149371612502) it was 0.0276 µM.

For the compound `Cc1ccc(-n2nc(C(C)(C)C)cc2NC(=O)Nc2ccc(OCCN3CCOCC3)cc2)cc1` [BIRB0876BS], the potency estimated from few doses in experiment [1] (setting [14]) is 0.607 µM.

Regarding `O=C1Nc2ccc(F)cc2/C1=C/c1ccc[nH]1` [RO0272148-000], in [2] (CATDS: 0.86450810261160804), the potency estimated from few doses is 0.0985 µM.

For the compound `CS(=O)(=O)c1ccc(-c2nc3n(c2-c2ccncc2)CCC3)cc1` [SKF-105942], in [4] (compound concentrations: 100 nM and 1000 nM (sheet 'Samples'), CATDS: 0.110414115877762), the potency estimated from few doses was 2.47 µM.

Take `Fc1cccc(COc2ccc(Nc3ncncc3C#Cc3ccccc3)cc2Cl)c1` [GW651576X]: the potency estimated from few doses in [8] (compound concentrations: 100 nM and 1000 nM (sheet 'Samples'), CATDS: 8.85764063435832E-2) was 0.663 µM.

`Cn1cc(C2=C(c3cn(CCCN/C(N)=N/[N+](=O)[O-])c4ccccc34)C(=O)NC2=O)c2ccccc21` [RO0318161-000]: the potency estimated from few doses in experiment [6] (CATDS: 0.30578210093767899) was 1.28 µM.

For the compound `COc1cc(N2CCN(C(C)C)CC2)ccc1Nc1nc(Nc2cccc(F)c2C(=O)O)c2cc[nH]c2n1` [GSK1819799A], the potency estimated from few doses is 1.95 µM in experiment [4] (compound concentrations: 100 nM and 1000 nM (sheet 'Samples'), CATDS: 4.3054850332127297E-2); 1.13 µM in [9].

Regarding `COc1ccc(C2=C(c3cn(C)c4ccccc34)C(=O)NC2=O)cc1OC` [RO3206363-000], the potency estimated from few doses was 0.149 µM in experiment [4] (compound concentrations: 100 nM and 1000 nM (sheet 'Samples'), CATDS: 8.3129465265060903E-2); 0.503 µM in experiment [6] (CATDS: 4.8098017287816999E-2); 0.722 µM in experiment [7] (CATDS: 4.2103313064090798E-2).

With `CCS(=O)(=O)c1ccc(OC)c(Nc2ncc(-c3cccc(F)c3)o2)c1` [GW621970X_KCGS], in [10], the potency estimated from few doses is 1.66 µM.

As for `Cl.Oc1ccc2ncnc(Nc3ccc(OCc4ccccc4)cc3)c2c1` [GI262866A], the potency estimated from few doses in [8] (setting [14]) is 0.106 µM; in experiment [11] (setting [14]), 0.77 µM.

For `Cc1[nH]nc2c1N=C(c1ccccc1Cl)c1cc([N+](=O)[O-])ccc1N2` [RO0274406-000], the potency estimated from few doses is 0.504 µM in [6] (CATDS: 0.10002413728449901) and 0.472 µM in experiment [7] (CATDS: 0.102894851356177).

Turning to `COc1cc2ncn(-c3cc(O[C@H](C)c4ccccc4Cl)c(C(N)=O)s3)c2cc1OC` [GSK237701A], the potency estimated from few doses in [12] (setting [14]) was 0.756 µM.

With `COc1ccc(-c2nn3ncccc3c2-c2ccnc(Nc3ccc4c(c3)OCCO4)n2)cc1` [GW827106X], the potency estimated from few doses in [13] (CATDS: 6.5023219002079705E-2) was 0.849 µM; in experiment [1] (compound concentrations: 100 nM and 1000 nM (sheet 'Samples'), CATDS: 9.2725066561010094E-2) it was 0.461 µM; in experiment [11] (compound concentrations: 100 nM and 1000 nM (sheet 'Samples'), CATDS: 7.81285273726149E-2), 0.61 µM.

Turning to `CC(=O)Nc1ccc2c(C3=C(c4cn(C)c5ccccc45)C(=O)NC3=O)cn(C)c2c1` [RO0317596-000], the potency estimated from few doses in [6] (CATDS: 0.16934615909466) was 0.626 µM; in experiment [7] (CATDS: 0.12883781394947599), 1.1 µM.

With `COc1ccc(-c2ccncc2)cc1C(N)=O` [GSK605714A], the potency estimated from few doses in experiment [12] (compound concentrations: 100 nM and 1000 nM (sheet 'Samples'), CATDS: 0.66413142428119099) is 0.619 µM.

Regarding `Cn1cc(C2=C(c3cn(CCCCCO)c4ccccc34)C(=O)NC2=O)c2ccccc21` [RO0318053-000], the potency estimated from few doses in experiment [6] (CATDS: 0.11270550310053699) was 0.467 µM; in experiment [7] (CATDS: 0.11014328392113699) it was 0.504 µM.

Regarding `Nc1c(C(=O)c2ccccc2)cnn1-c1ccc(F)cc1` [RO1151246-000], the potency estimated from few doses is 1.8 µM in experiment [4] (setting [14]); 1.63 µM in experiment [11] (compound concentrations: 100 nM and 1000 nM (sheet 'Samples'), CATDS: 4.1752144248388801E-2).

`Fc1ccc(-c2ncn(C3CCNCC3)c2-c2ccnc(Oc3ccc4c(c3)OCO4)n2)cc1` [SB-250715]: the potency estimated from few doses in experiment [4] (setting [14]) was 1.36 µM; in experiment [11] (setting [14]), 0.0107 µM.

Take `Cl.Fc1cccc(COc2ccc(Nc3ncnc4cc(-c5ccc[nH]5)sc34)cc2Cl)c1` [GW693881A]: the potency estimated from few doses in experiment [8] (compound concentrations: 100 nM and 1000 nM (sheet 'Samples'), CATDS: 0.260445959414705) was 0.495 µM.

Regarding `Fc1ccc(-c2nn3ccccc3c2-c2ccncc2)cc1` [GW434756X], the potency estimated from few doses was 1.23 µM in experiment [13] (CATDS: 6.8235886805588605E-2); 0.709 µM in experiment [11] (compound concentrations: 100 nM and 1000 nM (sheet 'Samples'), CATDS: 8.8352679979738905E-2).
